Source: PubChem BioAssay AID1159580 (chemical genetic matrix, 2015)
Out of some 5,500 compounds screened, about 2,000 (36%) were called active. Roughly 18% stayed inconclusive and do not appear here. Cut-off read from the data, not from the text of the source: active = normalized growth mostly below about 0.91 (no sharp cut-off); inconclusive = no clear call, values can overlap the other calls; inactive = mostly above about 0.92. The list shows a part of the results.

Test: chemical genetic growth profiling, strain panel (AID 1159580);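 note: tested at 20 µM; growth read once vehicle control cultures reached saturation at 30 °C; 1 = growth at the plate median or of vehicle wells; lower values mean less growth of the strain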
Details: S. cerevisiae deletion strains, growth OD

Measured: normalized growth

O=C(NNc1cc(C(F)(F)F)cc(C(F)(F)F)c1)c1cnc2n(c1=O)CCS2
inactive: locus YAR019C, strain CDC15, stronger effect = lower value 0.985 | locus YBL105C, strain PKC1, stronger effect = lower value 0.987 | locus YBR135W, strain CKS1, stronger effect = lower value 0.99 | locus YBR136W, strain MEC1, stronger effect = lower value 0.983 | locus YBR160W, strain CDC28, stronger effect = lower value 0.99 | locus YDL017W, strain CDC7, stronger effect = lower value 0.986 | locus YDL028C, strain MPS1, stronger effect = lower value 0.991 | locus YDL101C, strain DUN1, stronger effect = lower value 0.983 | locus YDL108W, strain KIN28, stronger effect = lower value 1 | locus YDL132W, strain cdc53, stronger effect = lower value 0.998 | locus YDL214C, strain PRR2, stronger effect = lower value 0.992 | locus YDR052C, strain DBF4, stronger effect = lower value 0.991 | locus YDR054C, strain cdc34, stronger effect = lower value 0.993 | locus YDR226W, strain ADK1, stronger effect = lower value 0.987 | locus YDR477W, strain SNF1, stronger effect = lower value 0.994 | locus YER123W, strain YCK3, stronger effect = lower value 0.936 | locus YER133W, strain GLC7, stronger effect = lower value 0.977 | locus YFL009W, strain cdc4, stronger effect = lower value 0.987 | locus YFL029C, strain CAK1, stronger effect = lower value 1 | locus YFR003C, strain YPI1, stronger effect = lower value 0.999 | locus YFR019W, strain FAB1, stronger effect = lower value 0.982 | locus YFR028C, strain CDC14, stronger effect = lower value 0.983 | locus YGR040W, strain KSS1, stronger effect = lower value 1 | locus YGR052W, strain FMP48, stronger effect = lower value 1.03 | locus YGR092W, strain DBF2, stronger effect = lower value 0.961 | locus YHR030C, strain SLT2, stronger effect = lower value 0.939 | locus YHR079C, strain IRE1, stronger effect = lower value 0.972 | locus YHR082C, strain KSP1, stronger effect = lower value 1.01 | locus YHR205W, strain SCH9, stronger effect = lower value 0.938 | locus YIL147C, strain SLN1, stronger effect = lower value 0.988 | locus YJL095W, strain BCK1, stronger effect = lower value 0.98 | locus YJL128C, strain PBS2, stronger effect = lower value 1.02 | locus YJL157C, strain FAR1, stronger effect = lower value 0.996 | locus YJR016C, strain ILV3, stronger effect = lower value 0.99 | locus YJR066W, strain TOR1 (second series), stronger effect = lower value 0.995 | locus YJR066W, strain TOR1, stronger effect = lower value 0.974 | locus YKL048C, strain ELM1, stronger effect = lower value 0.971 | locus YKL067W, strain YNK1, stronger effect = lower value 0.995 | locus YKL101W, strain HSL1, stronger effect = lower value 1.01 | locus YKL193C, strain SDS22, stronger effect = lower value 0.986 | locus YKL203C, strain TOR2, stronger effect = lower value 1.03 | locus YLR113W, strain HOG1, stronger effect = lower value 0.883 | locus YLR133W, strain CKI1, stronger effect = lower value 1.01 | locus YLR403W, strain SFP1, stronger effect = lower value 0.99 | locus YML070W, strain DAK1, stronger effect = lower value 0.973 | locus YMR001C, strain CDC5, stronger effect = lower value 0.995 | locus YMR205C, strain PFK2 (second series), stronger effect = lower value 1.01 | locus YMR277W, strain FCP1, stronger effect = lower value 0.992 | locus YNL006W, strain LST8, stronger effect = lower value 1 | locus YNL020C, strain ARK1, stronger effect = lower value 1 | locus YNL161W, strain CBK1, stronger effect = lower value 0.98 | locus YNL183C, strain NPR1, stronger effect = lower value 0.962 | locus YNL207W, strain RIO2, stronger effect = lower value 0.996 | locus YNL222W, strain SSU72, stronger effect = lower value 0.988 | locus YNL307C, strain MCK1 (second series), stronger effect = lower value 0.935 | locus YOL078W, strain AVO1, stronger effect = lower value 0.992 | locus YOL136C, strain PFK27, stronger effect = lower value 0.971 | locus YOR061W, strain CKA2, stronger effect = lower value 1.02 | locus YOR119C, strain RIO1, stronger effect = lower value 0.983 | locus YOR231W, strain MKK1, stronger effect = lower value 0.979 | locus YOR329C, strain SCD5, stronger effect = lower value 0.983 | locus YPL031C, strain PHO85, stronger effect = lower value 0.983 | locus YPL153C, strain RAD53, stronger effect = lower value 0.986 | locus YPL204W, strain HRR25, stronger effect = lower value 0.982 | locus YPL209C, strain IPL1, stronger effect = lower value 0.984 | locus YPL256C, strain CLN2, stronger effect = lower value 0.936 | locus YPR025C, strain CCL1, stronger effect = lower value 0.972 | locus YPR106W, strain ISR1, stronger effect = lower value 0.995 | locus YPR111W, strain DBF20, stronger effect = lower value 0.997 | strain NNK1, stronger effect = lower value 0.988 | strain TSCII, stronger effect = lower value 0.987
